According to PubChem BioAssay (NCI):
This is part of a sample that, as a whole, favours compounds with a hit. Of some 79,000 tested, about 15% had one in any assay. Rule as the data show it: active = growth inhibition above about 70%; inactive = the rest.

What was measured:
[1] = NCI Yeast Anticancer Drug Screen. Data for the rad50 strain (AID 155);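 also: 0% = growth of vehicle-only cultures of the same strain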; conditions: S. cerevisiae rad50 strain growth inhibition; at 50.0 µM; stronger effect = higher value
Procedure, shortened: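 Compounds were tested on a yeast strain with an engineered DNA damage repair alteration; the reported value is growth inhibition normalised to vehicle treatment.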

[2] = NCI Yeast Anticancer Drug Screen. Data for the mec2-1 strain (AID 157); conditions: S. cerevisiae mec2-1 strain, at 50.0 µM, stronger effect = higher value
Procedure, shortened: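 Each compound was tested on mec2-1 yeast, a strain altered in DNA damage repair or cell cycle control. Growth inhibition is reported relative to vehicle.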

[3] = NCI Yeast Anticancer Drug Screen. Data for the sgs1 mgt1 strain (AID 161);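 also: 0% = growth of cultures given vehicle only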; conditions: S. cerevisiae sgs1 mgt1 strain, at 50.0 µM, stronger effect = higher value
Procedure, shortened: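 Genetically altered yeast, compound exposure, growth inhibition relative to vehicle.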

[4] = NCI Yeast Anticancer Drug Screen. Data for the cln2 rad14 strain (AID 165);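 also: 0% = growth equal to vehicle treated cultures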; conditions: S. cerevisiae cln2 rad14 strain, at 50.0 µM, stronger effect = higher value
Procedure, shortened: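 Test compounds were added to cln2 rad14 yeast cultures; inhibition of growth was then determined by comparison with vehicle treatment.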

[5] = NCI Yeast Anticancer Drug Screen. Data for the bub3 strain (AID 167); conditions: S. cerevisiae bub3 mutant strain, at 50.0 µM, stronger effect = higher value
Procedure, shortened: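 Growth of a checkpoint-deficient yeast mutant is measured after compound exposure. Values represent inhibition relative to vehicle.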

[6] = NCI Yeast Anticancer Drug Screen. Data for the mlh1 rad18 strain (AID 175); conditions: S. cerevisiae mlh1 rad18 strain growth inhibition; at 50.0 µM; stronger effect = higher value
Procedure, shortened: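 Inhibition values reflect reduced growth of mutant yeast versus vehicle-treated controls following compound exposure; the mutations affect DNA damage repair.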

Measured: growth inhibition

CC(C)/C=N\N1C(N)=C(C#N)C(C#N)(C#N)C1C(C)C (centres undefined)
inactive: [1] -0.65% | [2] 10.5% | [3] -35.3% | [4] -19.4% | [5] -12.2% | [6] -41.3%

CCCCCSc1ncnc2c1ncn2CO
inactive: [1] 0.9% | [2] 18.1% | [3] 7.45% | [4] 9.75% | [5] 42.7% | [6] 3.6%

CC(C)(CO)N1CCN(C(=S)Nc2ccccc2)CC1
inactive: [1] 17.9% | [2] -2.6% | [3] -0.3% | [4] -1.9% | [5] -10.8% | [6] 17.8%

O=C1c2ccccc2C(=O)N1CCS(=O)(=O)CCS(=O)(=O)CCN1C(=O)c2ccccc2C1=O
inactive: [1] -0.1% | [2] 4.95% | [3] -14.9% | [4] -37.5% | [5] -0.95% | [6] 4.5%

O=S(=O)(c1ccccc1)C1CCCC1
inactive: [1] -12.2% | [2] 8.9% | [3] -1.85% | [4] -11.8% | [5] -6.7% | [6] -2.9%

CCCCn1c(=S)sc2ccccc21
inactive: [1] 15.2% | [2] 4.45% | [3] 20.8% | [4] -50.5% | [5] 21.7% | [6] 22.4%

N#Cc1cnc(=S)n(-c2cc(C(F)(F)F)cc(C(F)(F)F)c2)c1N
inactive: [1] 5.7% | [2] -10.9% | [3] 15.9% | [4] 11.7% | [5] 8.85% | [6] 11.5%

O=C(c1ccccc1)C1CCCCN1C(=O)c1ccccc1 (centres undefined)
inactive: [1] -13.8% | [2] -8.3% | [3] -4.6% | [4] -17.3% | [5] 27.9% | [6] -21.9%

CNC(=O)Nc1cc(C)ccc1Cl
inactive: [1] -0.9% | [2] -6.05% | [3] -8.55% | [4] -70% | [5] 1.15% | [6] -6.7%

O=C(O)CCCC1(CCCC(=O)O)OCCO1
inactive: [1] 9.6% | [2] -4.45% | [3] -22.9% | [4] -60.5% | [5] -13.8% | [6] -2.8%

CC(=O)ON(C(C)=O)c1ccc(C(N)=O)cc1
inactive: [1] -16.6% | [2] 6.8% | [3] -13.2% | [4] 6.25% | [5] -15.3% | [6] -71.5%

O=C(CI)Nc1ccc2oc(=O)c(C(=O)O)cc2c1
inactive: [1] -7% | [2] -6.05% | [3] 4.85% | [4] -64.4% | [5] -2.9% | [6] -12.8%

CC(CC(=O)O)C(C)C(=O)O (centres undefined)
inactive: [1] -7.9% | [2] -4.45% | [3] -6.4% | [4] -7.7% | [5] 0.5% | [6] -13.4%

Nc1nc(N)c(N=Nc2ccc([N+](=O)[O-])cc2)c(=O)[nH]1
inactive: [1] -0.9% | [2] -16.9% | [3] -12% | [4] 9% | [5] 0.7% | [6] -3.9%

CC(C)CCNC(=O)CS(=O)(=O)c1ccc(N)cc1
inactive: [1] -2.15% | [2] -3.05% | [3] -11.9% | [4] -34.2% | [5] -23.1% | [6] -8.55%

COc1ccc2ccccc2c1C1/C(=N/O)CCc2ccccc21 (centres undefined)
inactive: [1] 30.4% | [2] 15.2% | [3] 12.2% | [4] -37.3% | [5] 10.6% | [6] 14.7%

Cc1nc2nn(C)cc2c(=O)n1/N=C/c1ccccc1
inactive: [1] -18.8% | [2] -35.5% | [3] -50.1% | [4] -5.9% | [5] -4.15% | [6] -37.4%

CCCCOC(=O)NC(Nc1ccc(S(=O)(=O)Nc2ccc(OC)nn2)cc1)(C(F)(F)F)C(F)(F)F
inactive: [1] -8.25% | [2] -1.5% | [3] -10.1% | [4] 5% | [5] -9.55% | [6] 2.95%

O=CNc1ccccc1O
inactive: [1] -2.55% | [2] -17.5% | [3] -25% | [4] 19.9% | [5] -14.3% | [6] 14.9%

CC(=O)OCc1cc(Cl)c(OC(C)=O)c(COC(C)=O)c1
inactive: [1] 7.75% | [2] -10.2% | [3] 8.8% | [4] 20.1% | [5] -9.05% | [6] 3.65%

CC1C(O)CC2(C(C)C)CC12 (centres undefined)
inactive: [1] 4.85% | [2] -0.25% | [3] -8.7% | [4] 12.3% | [5] -18.1% | [6] -10.4%

Oc1ccc(Cl)cc1/C=N\N=C\c1cc(Cl)ccc1O
inactive: [1] -50.3% | [2] -1.1% | [3] 5.75% | [4] -36.1% | [5] 3.15% | [6] 8.85%

Cc1ccc(S(=O)(=O)N/N=C2\C3CC4CC(C3)C2C4)cc1 (centres undefined)
inactive: [1] -21% | [2] -24.1% | [3] -12.9% | [4] -6.5% | [5] -6.25% | [6] -15.2%

N#Cc1c(-c2ccccc2)c(-c2ccccc2)cc2c(=O)c3ccc(Cl)cc3[nH]c12
inactive: [1] -27.3% | [2] 3.25% | [3] -2.9% | [4] 12.4% | [5] 7.2% | [6] 2.4%

CC(=O)N/N=C/c1ccc([N+](=O)[O-])s1
inactive: [1] 13.3% | [2] 15.1% | [3] 33.3% | [4] -11.8% | [5] 3.55% | [6] 45.5%

O=C1OC(=C(Cl)Cl)C2C3c4ccccc4C(c4ccccc43)C12 (centres undefined)
inactive: [1] 21.9% | [2] 21.6% | [3] -1.5% | [4] 8.75% | [5] 2.7% | [6] 18.2%

Cc1ccccc1/C=N/NC(=O)c1cccc2ccccc12
inactive: [1] -6.85% | [2] 0.8% | [3] -10.8% | [4] -23% | [5] 0.75% | [6] 0.6%

Cn1c(COC(=O)NC2CCCCC2)c(COC(=O)NC2CCCCC2)c2ccc3cc(C=O)ccc3c21
inactive: [1] 5.95% | [2] 7.85% | [3] -14.5% | [4] -3.95% | [5] -10.4% | [6] -27.3%

C=CCOc1ccc(C2C(C(=O)OCC)C(=O)CC(C)(O)C2C(=O)OCC)cc1OC (centres undefined)
inactive: [1] -6.25% | [2] -11.3% | [3] -7.15% | [4] -24% | [5] 1.35% | [6] -7.45%

CC12CCCCC1=C(F)C(F)(F)S2 (centres undefined)
inactive: [1] 0.15% | [2] -17.4% | [3] 7.45% | [4] 24.6% | [5] -2.45% | [6] 17.7%

CCN(CC)CCCCCOC(=O)c1cccc(N)c1
inactive: [1] -5.8% | [2] 0.35% | [3] -16.6% | [4] -45.9% | [5] 27.2% | [6] -10.1%

CCCCC1C2C(S(=O)(=O)c3ccccc3)=NOC2C=CN1C(C)=O (centres undefined)
inactive: [1] -6.4% | [2] -9% | [3] 1.55% | [4] 7.55% | [5] 3.25% | [6] 10.3%

CC(C)(C)SC(=S)SCC(=O)c1cc2cc(Br)ccc2o1
inactive: [1] -19.7% | [2] -25.6% | [3] -11.5% | [4] -3.25% | [5] -16.9% | [6] -8.5%

CC(=O)Nc1cc(OC(C)=O)nc2c1CCC2
inactive: [1] 14.2% | [2] -0.05% | [3] -5.5% | [4] 7.95% | [5] -1.05% | [6] 11.6%

CC(c1ccccc1O)C1CCCCC1N=O (centres undefined)
inactive: [1] -0.15% | [2] 3% | [3] 16.1% | [4] -48.5% | [5] 15.2% | [6] -4.15%

COc1ccc(-c2cc(=O)c3c(OC)cccc3o2)c(OC)c1OC
inactive: [1] -8.9% | [2] -12.7% | [3] -3.5% | [4] 0.95% | [5] -11.2% | [6] 9.8%

Cc1nc2c(cnn2C)c(=O)n1-c1ccccc1Cl
inactive: [1] 21.4% | [2] 17.2% | [3] 11.8% | [4] 41% | [5] 29.9% | [6] 17.3%

Nc1nc(N)c(N=Nc2cc(Cl)cc(Cl)c2)c(=O)[nH]1
inactive: [1] 24.2% | [2] 9.3% | [3] -12.3% | [4] -1.1% | [5] 3.15% | [6] 8.8%

O=C(CN1CCC(O)(c2ccc(F)cc2)CC1)N1CCN(C/C=C/c2ccccc2)CC1
inactive: [1] 42% | [2] 7.1% | [3] 9.8% | [4] 22.6% | [5] -1.7% | [6] 20.8%
